# Shown are actives, neighbours in structure and some others; about 13% of the full set was active somewhere.
# USP17 block: blocks human USP17 ubiquitin-rhodamine cleavage. inhibition, % at 50 µM. A8MUK1. purified USP17, Ub-rhodamine cleavage fluorescence, 3 h. 47,000 compounds, 6.5% hits
# Target sequence (A8MUK1 whole entry, looked up): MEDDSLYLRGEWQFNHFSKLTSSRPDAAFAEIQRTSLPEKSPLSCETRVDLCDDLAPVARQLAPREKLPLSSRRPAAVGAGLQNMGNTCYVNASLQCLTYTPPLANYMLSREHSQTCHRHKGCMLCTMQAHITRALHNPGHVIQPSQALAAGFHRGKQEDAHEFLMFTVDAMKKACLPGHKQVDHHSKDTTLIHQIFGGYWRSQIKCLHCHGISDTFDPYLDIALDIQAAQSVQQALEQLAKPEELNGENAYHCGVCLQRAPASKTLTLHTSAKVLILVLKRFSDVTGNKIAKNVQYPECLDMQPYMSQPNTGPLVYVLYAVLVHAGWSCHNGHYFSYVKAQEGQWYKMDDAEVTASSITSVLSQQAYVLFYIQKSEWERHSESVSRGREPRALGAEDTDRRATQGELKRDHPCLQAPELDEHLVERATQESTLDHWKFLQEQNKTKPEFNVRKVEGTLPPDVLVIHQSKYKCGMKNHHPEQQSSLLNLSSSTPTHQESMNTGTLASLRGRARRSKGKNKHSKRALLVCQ
# USP10 inh: blocks human USP10 ubiquitin-rhodamine cleavage | purified USP10, Ub-rhodamine fluorescence, 60 min | AID 1645856 | inhibition, % at 20 µM | Q14694 | 47,000 compounds, 1.1% hits
# USP8 block: inhibitors of human USP8 deubiquitinase; inhibition, % at 20 µM; purified USP8, Ub-rhodamine cleavage fluorescence, 30 min; 47,000 compounds, 4.2% hits; P40818; AID 1645853
# USP28 block: human USP28 deubiquitinase inhibition. Q96RU2. purified USP28, Ub-rhodamine cleavage fluorescence, 30 min. inhibition, % at 25 µM. 47,000 compounds, 3% hits
# USP7 block: blocks human USP7 ubiquitin-rhodamine cleavage; Q93009; purified USP7, Ub-rhodamine cleavage fluorescence; inhibition, % at 20 µM; 47,000 compounds, 0.3% hits
# USP30 inh: blocks human USP30 ubiquitin-rhodamine cleavage; purified USP30, Ub-rhodamine cleavage fluorescence; inhibition, % at 25 µM; Q70CQ3; 47,000 compounds, 5.3% hits
# An asterisk follows results filed as active; i = inactive; . = no result given. Rule as the data show it: active = inhibition above about 30%; inactive = the rest.
SMILES,USP17 block,USP10 inh,USP8 block,USP28 block,USP7 block,USP30 inh
COc1ccc(Nc2nc(C(=O)NCc3ccccc3)cc3occc23)cc1,57*,15,55*,24,-3,-12
COc1cc2c(=O)c(C(=O)c3ccc(F)cc3)cn(CC(=O)Nc3ccc(F)cc3)c2cc1OC,33*,22,6,1,7,-19
CCc1ccc(NS(=O)(=O)c2c[nH]c3ccc([N+](=O)[O-])cc23)cc1,60*,14,2,25,5,66*
CCc1cccc(N2C(=O)Nc3ccccc3S2(=O)=O)c1,0,5,6,5,-6,8
CN(C(=O)CSc1nnnn1-c1cccc(F)c1)c1ccccc1,-2,-1,0,-4,-15,6
Cc1c(Cl)cccc1NC(=O)CC1COc2ccccc2NC1=O (centres undefined),-16,-3,17,-2,-13,-15
COc1cccc(Nc2nc3c(S(=O)(=O)c4ccccc4)nnn3c3ccccc23)c1,85*,20,38*,.,24,.
CCN1CCN(C(=O)Cn2cc(C)nn2)CC(Cc2ccc(-c3ccccc3F)cc2)C1=O (centres undefined),3,-1,3,3,0,0
CCc1nc(SCC(=O)Nc2ccc(Cl)cc2Cl)c2oc3ccccc3c2n1,3,0,12,1,4,-45
CCn1c(-c2cc(NC(=O)c3cnccn3)n[nH]2)cc2cc(OC)ccc21,1,2,3,0,0,7
CC(NC(=O)COc1ccc2oc3ccccc3c2c1)c1ccccc1 (centres undefined),42*,4,0,-1,3,22
Cc1nc2cc(N3CCC(C(=O)N4CCC(N5CCCCC5)CC4)CC3)cnc2nc1C,-104,-8,-60,-113,-27,-320
c1ccc2c(c1)CCc1c-2nc2ccccc2c1N1CCOCC1,72*,-3,83*,2,-21,-95
CCc1cc(=O)oc2c(C)c(OCC(=O)N3CCC4(O)CCCCC4C3)ccc12 (centres undefined),4,0,-6,-1,-10,-1
CC(C)(C)CC(=O)N1CCc2cc(-c3csc(NC(=O)Cn4nnc5ccccc54)n3)ccc21,9,-5,-7,4,-4,-62
Cc1nn(-c2ccccc2)c2c1c(C)c(CCC(=O)Nc1ccccc1F)c(=O)n2C,7,4,14,0,3,5
Cc1ccc(CSc2nc3c(c(N(C)C)n2)CCCC3)cc1,14,8,21,47*,12,33*
CC(CCc1ccccc1)NC(=O)Cn1ncc2c(=O)oc3ccccc3c21 (centres undefined),-13,11,-3,-8,1,-6
Cn1c2ccccc2c(=O)c2c(=O)n(Cc3ccccc3)c(C3CCCCC3)nc21,15,5,0,9,8,42*
Cc1nc2sc3c(SCC(=O)Nc4cccc5ccccc45)ncnc3c2c2c1COC(C)(C)C2,16,1,4,9,-1,18
O=C1c2cccc(O)c2C(=O)c2c(O)cccc21,-91,-7,-172,-166,-83,i
CNc1nc(C2CCCN(C(=O)c3cc(C4CC4)on3)C2)nc2c1CCN(C)C2 (centres undefined),-27,-3,36*,-76,-10,-196
Cc1cc2c(cc1S(=O)(=O)N1CCCC(C)C1)OCC(=O)N2 (centres undefined),41*,5,1,.,0,.
CCOc1ccc2c(c1)c(=O)c(C(=O)c1ccc(C)cc1)cn2CC(=O)Nc1ccc(OC)cc1,56*,16,0,4,1,-4
Cc1cc(=O)[nH]c(C2CN(Cc3ccnc(N4CCCC4)n3)CCO2)n1 (centres undefined),-16,-7,-14,-19,-3,-27
SMILES,USP17 block,USP10 inh,USP8 block,USP28 block,USP7 block,USP30 inh
Cc1oc(-c2ccccc2F)nc1CS(=O)(=O)CC(=O)NCc1ccccc1Cl,46*,21,8,10,-5,26
CNC(=O)Cc1ccc(NC(=O)/C=C/c2cn(-c3ccccc3)nc2-c2ccc(F)cc2)cc1,4,10,34*,-4,7,-2
COc1ccc(C(=O)C2CC2c2ccc(Cl)cc2)cc1 (centres undefined),7,5,10,8,6,16
Cc1ccc2[nH]c3c(N4CCSCC4)ncnc3c2c1,-6,0,10,1,8,1
Cc1cccc(NS(=O)(=O)c2ccc(C)c(C(=O)N3CCCc4ccccc43)c2)c1,13,18,17,24,5,10
CC(NC(=O)c1cc2c(=O)n(C)ccc2n1C)c1ccccc1 (centres undefined),22,3,45*,7,3,1
Cc1ccc(-c2[nH]c3ccccc3c2C2c3ccccc3C(=O)N2CC(=O)O)cc1 (centres undefined),15,12,61*,-16,-1,-11
CCc1ccccc1NC(=O)c1c(O)c2cnn(C)c2[nH]c1=O,14,0,84*,-16,-1,-38
Cc1nn(-c2ccccc2)c2c1C1(C(=O)Nc3ccccc31)N1C(=N2)Sc2ccccc21 (centres undefined),12,6,15,6,83*,6
O=C(C1CCCC1)N1CCC(c2nc3c(nnn3Cc3c(F)cccc3Cl)c(=O)[nH]2)CC1,-2,12,-19,-5,-98,11
CCc1cc2c(NCc3cccnc3)nc(C)nc2s1,-2,0,4,2,5,13
COCCCN1CCS(=O)(=O)c2c(Cl)c(F)nc(Oc3ccc(C#N)cc3)c21,80*,10,91*,20,.,-16
Cc1cccc(C(=O)OCC(=O)Nc2ccc3[nH]c(=O)[nH]c3c2)c1C,40*,17,-62,40*,12,52*
CCCc1nc(C2CN(Cc3cnc(C)s3)CCO2)n[nH]1 (centres undefined),-7,-2,-30,-7,-1,-21
CN(C(=O)c1ccc(N2CCCCS2(=O)=O)cc1Cl)c1ccccc1,21,2,10,9,5,11
O=C(CC1CCCC1)Nc1cc(F)c2nc(N3CCOCC3)ccc2c1,21,-4,71*,5,-2,-35
CC(NC(=O)C1CCCC1)c1nc(-c2cccnc2)n[nH]1 (centres undefined),12,2,0,9,2,20
Cn1c(SCC(=O)N2CCCCC2)nnc1-c1ccc2c(c1)OCCO2,14,1,18,6,3,25
Cc1cccc(-n2nnc3c(=O)n(CC(=O)Nc4ccc5c(c4)OCCO5)cnc32)c1,0,12,8,0,6,-9
Cc1nc(C(=O)N[C@@H](C)C(=O)NCc2ccc3c(c2)OCO3)cc2c1[nH]c1ccccc12,57*,5,-26,-5,1,9

# Screens as filed in PubChem.
